# Experimental data published in PubChem BioAssay (Tox21).
# Activity calls are given as the source filed them. The call rests on the fitted dose curve; in most records, active means well fitted curve in the direction sought with a large enough effect in the repeat runs; inconclusive means weak or mixed curves; inactive means flat fitted curve, though single readings scatter.
# Experiment: qHTS assay to test for compound auto fluorescence at 535 nm (green) in HepG2 cells (AID 720675)
# Conditions: green autofluorescence 485/535 nm, 1 h; series mostly up to 91.3 µM
# From the text: National Center for Advancing Translational Sciences [NCATS]
# NIH Chemical Genomics Center [NCGC]
# U.S. Environmental Protection Agency [EPA]
# National Institutes of Environmental Health Sciences [NIEHS]
# National Toxicology Program [NTP]
# U.S. Food and Drug Administration [FDA]
# Compound auto fluorescence often interferes with screening of the compound library against various biological targets and signaling pathways. Some of these compounds may have fluorophoric properties. Such properties may interfere with the assay outputs resulting in false positives and/or negatives. To decrease such complications and ensure the compound activities are relevant in terms of biological response, the Tox21 10K compound library was screened for auto fluorescence.
# From the fluorophores used as reporter signals in our screening assays, the auto fluorescence equivalencies of compounds against three fluorophores have been evaluated: Triamterene, Fluorescein and Rose Bengal sodium for blue, green and red fluorescence, respectively. The fluorescence intensities were measured using Excitation/Emission wavelengths at 405/460nm, 485/535nm and 540/590nm for blue, green and red labels, respectively. This assay includes the green fluorescence data.
# Tox21 Assay Protocol Summary:
# 2,000 HepG2 cells in 5 uL of culture medium (MEM containing 10% FBS) per well were dispensed into black wall/clear bottom 1536-well plates using a Multidrop Combi Dispenser (ThermoFisher Scientific, Waltham, MA). The assay plates were incubated overnight at 37 C to allow cell attachment to the well bottom, followed by the transfer of 23 nL compound or DMSO vehicle by a pintool work station (Kalypsys , San Diego, CA). After the assay plates were incubated for 1 hr at 37 C and 5% CO2, fluorescence intensities in the assay plates were measured by an Envision (PerkinElmer, Shelton, CT) plate reader using three labels for measuring blue, green and red fluorescence at […] 460, 535 and 590 nm respectively.
row,SMILES,outcome
1,CC1(C)C(C(=O)OC(C#N)c2cccc(Oc3ccccc3)c2)C1(C)C (stereo not given),inactive
2,CC(C)(c1ccc(OCC2CO2)cc1)c1ccc(OCC2CO2)cc1 (stereo not given),inactive
3,CC(C)(O)C#N,inactive
4,CCCCOC(=O)COC(=O)c1ccccc1C(=O)OCCCC,inactive
5,CNC(=S)S,inactive
6,CCCCCCCCCC(CC)c1ccc(S(=O)(=O)O)cc1 (stereo not given),inactive
7,Cc1cc(Cl)ccc1N=CN(C)C,inactive
8,CCC[CH2][Sn]([Cl])([Cl])[CH2]CCC,inactive
9,CCOP(=S)(OCC)OP(=S)(OCC)OCC,inactive
10,COc1ccc(O)c(C(C)(C)C)c1,inactive
11,CS(=O)(=O)NC(=O)c1cc(Oc2ccc(C(F)(F)F)cc2Cl)ccc1[N+](=O)[O-],inactive
12,CNC(=O)Oc1cccc2c1OC(C)(C)C2,inactive
13,CC(C)(C#N)N=NC(C)(C)C#N,inactive
14,CCOP(=O)(O)OCC (tested in a mixture with another compound),inactive
15,Brc1ccc(Br)cc1,inactive
16,O=C1C(Cl)=C(Cl)C(=O)c2ccccc21,inactive
17,Cl,inactive
18,[CH3][Sn]([Cl])([Cl])[Cl],inactive
19,Clc1ccccc1-c1nnc(-c2ccccc2Cl)nn1,inactive
20,c1ccc(C2CO2)cc1 (stereo not given),inactive

row,SMILES,outcome
1,Clc1cccc(Cl)c1,inactive
2,CCC(=O)Nc1ccc(Cl)c(Cl)c1,inactive
3,O=S(=O)(O)C(F)(F)C(F)(F)C(F)(F)C(F)(F)C(F)(F)C(F)(F)C(F)(F)C(F)(F)F,inactive
4,Cc1ccc([N+](=O)[O-])cc1,inactive
5,CC1=C(C(=O)Nc2ccccc2)SCCO1,inactive
6,CCN(CC)C(=O)C(C)Oc1cccc2ccccc12 (stereo not given),inactive
7,C[C@]12CCC(=O)C=C1CC[C@@H]1[C@@H]2CC[C@@]2(C)[C@H]1CC[C@]2(C)O,inactive
8,[Cl-].[Cl-].[Cl-].[Fe+3],inactive
9,CC(O)CN(CC(C)O)CC(C)O (stereo not given),inactive
10,COP(=O)(NC(C)=O)SC (stereo not given),inactive
11,CC(C)(c1ccccc1)c1ccc(O)cc1,inactive
12,Nc1ccc([N+](=O)[O-])cc1N,inactive
13,C[N+](C)(C)CC(=O)[O-],inactive
14,CCC[CH2][Sn]([Cl])([CH2]CCC)[CH2]CCC,inactive
15,CC(C)COC(=O)c1ccccc1C(=O)OCC(C)C,inactive
16,ClC(Cl)(Cl)Br,inactive
17,COP(=S)(OC)SCn1nnc2ccccc2c1=O,inactive
18,CCNc1nc(Cl)nc(NC(C)(C)C#N)n1,inactive
19,O=C(O)CF,inactive
20,Oc1ccc(Cl)cc1Cc1ccccc1,inactive
